# This is a sample that favours compounds with a hit; in the whole collection about 14% have one here.
# Pf growth 96h = P. falciparum growth inhibition at 96 hour, primary screen for plastid delayed-death inhibitors; P. falciparum luciferase reporter growth, 96 h; 320,000 compounds, 6.9% hits; AID 504834; Potency, µM (top dose mostly 28.7 µM), hits mostly inhibitors
#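 Plates of compound plus infected erythrocytes (2% hematocrit, 0.05% parasitemia final) incubate 96 hours, 37 C, 5% CO2. Detection reagent added; reduced luminescence from the parasites' luciferase reporter flags inhibition.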
# HCMV antiviral = blocks human cytomegalovirus replication; AID 1259415; 410,000 compounds, 4.5% hits; HFF cells, HCMV-luciferase reporter, 72 h; active compounds read low; activity change, negative = inhibition, % at 57.5 µM; in the data active = activity change below about -60%; inconclusive = no clear call, values can overlap the other calls; inactive = above about -39%
#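 Human foreskin fibroblasts infected with luciferase-reporter HCMV at MOI 1 PFU/cell, compounds at two doses. Luciferase measured 72 h post infection; normalized to buffer-only basal and Salinomycin (10uM) controls.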
# HCV inh = inhibitors of hepatitis C virus infection; Potency, µM (doses to about 41.8 µM), actives largely listed as inhibitors; 340,000 compounds, 3.4% hits; Huh7.5.1 HCVcc-Cre infection, luciferase reporter, 44 h
#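 Cells seeded at 1,000/well and cultured 4 h, then compounds added followed by HCVcc-Cre virus (~0.5 moi). After 44 h further culture, luciferase substrate was added, plates held 15 min at room temperature, and luminescence read for 15 sec.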
# Lassa entry inh = Lassa virus entry inhibition; AID 540256; Potency, µM (highest dose often 37.9 µM), usual class: inhibitors; 300,000 compounds, 1.2% hits; Lassa virus pseudotype entry inhibition, cell reporter; calls by dose curve; tested in HEK293 cells; also: nearly all actives have a fitted effect of over 50% in size
# MARV entry inh = blocks Marburg virus binding to or entry into cells; Marburg virus pseudotyped entry inhibition, cell reporter; Potency, µM (top dose mostly 37.8 µM), usual class: inhibitors; 300,000 compounds, 1.8% hits; AID 540276; calls by dose curve; tested in HEK293 cells
# Pf growth 48h = inhibits P. falciparum growth in the first generation, 48 h | Potency, µM (highest dose often 28.7 µM), usual class: inhibitors | P. falciparum luciferase growth in erythrocytes, 48 h | 310,000 compounds, 5.9% hits
#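 Luciferase-expressing P. falciparum in infected erythrocytes (2% hematocrit, 0.1% parasitemia final) in RPMI 1640/0.5% Albumax were exposed to compound for 48 hours at 37 C, 5% CO2; growth read as luminescence.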
# A number is an active result; n = inactive; u = inconclusive; x = not tested or not shown; [ ] = dose if it differs, or a comment. Unless noted, calls follow the shape of the dose curve; as a rule, active = well fitted inhibition curve with a large enough effect; inconclusive = small, poorly fitted or top-dose-only effect, or another doubt; inactive = no such curve, though single readings can be large or run the other way.
SMILES,Pf growth 96h,HCMV antiviral,HCV inh,Lassa entry inh,MARV entry inh,Pf growth 48h
Cc1cc(C(=O)NCc2ccc3c(c2)OCO3)ccc1[N+](=O)[O-],n,n,n,x,x,n
N#CC1c2ccccc2-n2nncc2CN1Cc1cc(Cl)cc(Cl)c1 (stereo not drawn),x,-100,5.6µM,x,x,x
CC(C)(C)N=Cc1cc(-c2ccccc2)sc1O,u,n,10µM,n,u,x
Cc1cc(/C=C2\SC(=O)NC2=O)c(C)n1-c1ccc(N(C)C)cc1,n,n,n,n,n,n
CCN(C(=O)c1cc2c(=O)[nH]c3ccc(C)cc3c2s1)c1ccc(OC)cc1,5.2µM,n,u,n,u,u
Cc1ccc(C2=NOC(C)(c3nnc(Cc4ccccc4)o3)C2)cc1 (stereo not drawn),x,n,n,x,x,x
COc1ccc(NC(=O)C2=C(C)C(=O)OC23CCN(C(C)C)CC3)cc1Cl,x,n,x,n,x,x
C#CC(N)CCC(=O)O (stereo not drawn),x,x,x,n,u,x
COc1ccc(CN(C(=O)c2ccc(OCC(C)C)cc2)C2CCS(=O)(=O)C2)cc1 (stereo not drawn),x,n,x,u,n,x
Cc1ccc(/C=C2\Oc3cc(OCC(=O)NN)ccc3C2=O)o1,u,n,n,n,n,n
C=CCn1c(SCC(=O)c2ccc(Cl)cc2)nnc1-c1ccc2c(c1)OCO2,12µM,n,n,u,u,u
CCN1CC=C2C(C#N)=C(N)C(C#N)(C#N)C(c3cc(Cl)ccc3Cl)C2C1 (stereo not drawn),n,n,u,n,n,8.3µM
CC(=O)N1c2ccc(S(=O)(=O)N3CCC(C(=O)Nc4cccc(F)c4)CC3)cc2CC1C (stereo not drawn),u,-61,u,n,n,u
CCOc1ccc(C2SCC(=O)N2c2c(C)n(C)n(-c3ccccc3)c2=O)cc1 (stereo not drawn),n,n,n,n,n,n
CCCN(CCC)C(=O)c1cc(S(=O)(=O)N2CCCCC2)c[nH]1,u,n,4.5µM,x,x,n
O=C(NCC1COc2ccccc2O1)c1cccc(S(=O)(=O)N2CCN(c3ccccc3)CC2)c1 (stereo not drawn),u,-76,u,n,u,u
COc1ccc(CN2Cc3cnnn3-c3ccccc3C2c2ccccc2)cc1 (stereo not drawn),x,n,1.3µM,x,x,x
C=CCn1c(SCCOc2ccc(OC)cc2)nnc1C(CO)NC(=O)c1ccc(OC)cc1 (stereo not drawn),u,n,n,n,n,x
Oc1[nH]c2ccccc2c1N=Nc1c(F)c(F)c(Cl)c(F)c1F,u,-97,n,x,x,n
Cc1ccc(OCC(=O)Nc2ccccc2N2CCCC2)c(C)c1,n[5.75 µM],-63,u,u,u,12µM
COc1ccc(NC(=S)NC(NC(=O)c2cccc3ccccc23)C(Cl)(Cl)Cl)c([N+](=O)[O-])c1 (stereo not drawn),1.5µM,n,10µM,n,u,x
CCN1CCN(Cc2cccc(Oc3ccc(Cl)cc3)c2)CC1,x,n,13µM,u,u,n
O=c1[nH]c2ccccc2n1C1CCN(C(c2ccccc2OC(F)(F)F)c2nnnn2-c2ccc3c(c2)OCCO3)CC1 (stereo not drawn),x,-106,x,x,x,x
CC(=O)Nc1ccc(-c2nnc(SCC(=O)Nc3ccc4c(c3)oc3ccccc34)n2C)cc1,u,n,n,u,n,n
S=c1[nH]nc(-c2ccc3ccccc3n2)n1-c1ccc(Cl)cc1,0.59µM,n,n,n,u,n
SMILES,Pf growth 96h,HCMV antiviral,HCV inh,Lassa entry inh,MARV entry inh,Pf growth 48h
COc1ccc(C2(CCN)CC(C)N(C)CC2C)cc1 (stereo not drawn),1.7µM,n,n,n,u,n
Cc1ccc(C2(O)CC(C)N(C)CC2C)cc1 (stereo not drawn),u,n,n,n,n,n
O=c1[nH]nc(Sc2ncnc3sccc23)n1CCc1ccccc1,9.3µM,-95,n,u,u,10µM
Cc1ccc(S(=O)(=O)N(C)c2ccc3c(c2)C(=O)c2ccccc2-3)cc1,x,n,x,x,x,x
CC(=O)c1ccc(S(=O)(=O)NCCC(=O)NC2CCN(Cc3ccccc3)CC2)cc1,x,n,n,n,u,x
CCN(CC)c1ccc(NC(=O)c2cc(CN3CCCC3)on2)c(C)c1,x,n,x,n,x,x
Cc1ccc(C)c(N(C)C(=O)c2cc3c(=O)[nH]c4ccc(C)cc4c3s2)c1,u,u,8.9µM,x,n,10µM
CCCC1=[N+](CC(=O)c2ccccc2)CCn2c(C)ccc21,n,n,u,n,n,u
COc1cc(CSc2ncn[nH]2)c(OC)cc1CSc1ncn[nH]1,13µM,n,n,n,n,u
Cc1ccc(N=C(NOC(=O)c2ccccc2)c2nonc2N)c(C)c1,5.9µM,n,n,n,n,u
CC(=O)C(N=Nc1ccccc1)(Sc1nnc(-c2ccccc2)n1-c1ccccc1)C(C)=O,12µM,u,u,u,u,u
Cc1cccn2c(=O)c3cc(C#N)c(=O)n(-c4nnc(SCc5ccc(Cl)cc5)s4)c3nc12,x,u,x,n,u,x
CN1CCN(Cc2cccc(Oc3ccc(Cl)cc3)c2)CC1,u,-61,u,n,u,x
COc1ccc(N=C2O/C(=C/c3sc(=S)n(CC4CCCO4)c3O)N=C2C#N)cc1 (stereo not drawn),15µM,u,n,n,u,u
COc1ccc(-c2cc(C#N)nc(N3CCNCC3)n2)cc1,2.6µM,n,n,n,u,x
COc1ccc2[nH]c(C(=O)N/N=C/c3ccc(O)cc3O)cc2c1,u,-90,u,x,x,6.6µM
O=C(Nc1cccc(NC(=O)c2nccc3ccccc23)c1)c1ccco1,u,-97,n,n,n,n
COc1ccccc1CNS(=O)(=O)c1cc(-c2cc(C)no2)ccc1C,x,n,x,n,x,x
CCOC(=O)N1CCN(C(=O)c2ccc3c(c2)NC(=O)/C(=C/c2ccccc2)S3)CC1,15µM,u,u,u,u,n
Cc1ccc(CNC(=O)c2ccc3c(c2)nc(C)n3-c2cccc(F)c2)cc1,x,-77,x,n,x,x
COc1cc(C(=O)/C=C/c2cccnc2)ccc1O,n,n,n,u,u,n
CCn1nnc(NC(=O)c2ccc(C(C)(C)C)cc2)n1,n[5.75 µM],n,n,n,n,2.9µM
O=C(c1cc(S(=O)(=O)N2CCCC2)c[nH]1)N1CCN(c2cccc(Cl)c2)CC1,x,-102,x,n,x,x
CC(=O)N1CCc2cc(S(=O)(=O)NC(CC(C)C)C(=O)Nc3ccc(C(C)C)cc3)ccc21 (stereo not drawn),x,n,x,n,n,x
CCCCNc1cccc2c1S(=O)(=O)N[C@H](Cc1ccccc1)CO2,x,n,x,n,x,x
Cc1ccc(S(=O)(=O)N2CCN(c3cc4c(cc3[N+](=O)[O-])n(C)c(=O)n4C)CC2)cc1,n,n,u,u,23µM,u
COc1ccccc1-c1sc2cc3c(cc2c1C#CC1(O)CCCCC1)OCO3,4.7µM,n,u,x,x,u
CC1(C)Cc2c(C#N)c(SCCO)nc(N3CCOCC3)c2CO1,u,n,u,n,n,u
O=C1C=CN2CCCCC2CC1 (stereo not drawn),x,n,u,x,x,x
COC(=O)CNC(=O)C(NC(=O)OCc1ccccc1)C(C)C (stereo not drawn),u,n,n,x,x,n
